An excerpt weighted towards active compounds, which were near 6.9% of everything screened.
JMJD2A Tudor inh: qHTS Assay for Inhibitors of JMJD2A-Tudor Domain | AlphaScreen JMJD2A-Tudor / H3K4me3 peptide binding | Potency, µM (top dose mostly 114 µM), actives largely listed as inhibitors | 390,000 tested, 4.4% active; further: nearly all actives have a fitted effect of over 50% in size
L3MBTL1 inh: qHTS Assay for the Inhibitors of L3MBTL1; Lethal(3)malignant brain tumor-like protein 1 (Homo sapiens), Q9Y468; AlphaScreen L3MBTL1–H3K9me1 peptide binding; Potency, µM (titrated, usually from 57.1 µM), usual class: inhibitors; 230,000 tested, 0.66% active; AID 485360, 2010; further: nearly all actives have a fitted effect of over 60% in size
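L3MBTL1 (50 nM) pre-complexed 30 min with biotinylated H3(1-15)K9me1 peptide (75 nM), then compounds added for 30 min at room temperature; AlphaScreen streptavidin donor/nickel chelate acceptor beads (10 ug/mL final) read after 30 min dark incubation.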
BAZ2B block: qHTS Assay for Inhibitors of BAZ2B; Potency, µM (doses to about 114 µM), usual class: inhibitors; Bromodomain adjacent to zinc finger domain protein 2B (Homo sapiens), Q9UIF8; AlphaScreen BAZ2B-H3K14Ac peptide displacement; 360,000 tested, 4.4% active; further: nearly all actives have a fitted effect of over 60% in size
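Multi-concentration screen (max 110 uM) measuring displacement of acetylated histone H3 peptide from BAZ2B by AlphaScreen, using 50 nM protein, 50 nM peptide and 10 ug/mL streptavidin donor plus Ni-chelate acceptor beads.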
HP1b chromo inh: HTS for Inhibitors of HP1-beta Chromodomain Interactions with Methylated Histone Tails. Chromobox protein homolog 1 (Homo sapiens), P83916. AlphaScreen HP1-beta / biotin-H3K9me3 peptide binding. Potency, µM (titrated, usually from 114 µM), actives largely listed as inhibitors. 390,000 tested, 0.56% active. AID 540317, 2011; further: nearly all actives have a fitted effect of over 70% in size
Target sequence (P83916 whole entry, looked up): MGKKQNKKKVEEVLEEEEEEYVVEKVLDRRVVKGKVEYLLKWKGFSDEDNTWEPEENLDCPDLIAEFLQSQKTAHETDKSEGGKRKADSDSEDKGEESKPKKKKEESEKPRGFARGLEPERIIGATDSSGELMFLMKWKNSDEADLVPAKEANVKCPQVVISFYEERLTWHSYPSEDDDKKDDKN
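Compound inhibition of the preformed complex between 50 nM HP1-beta and 50 nM biotinylated H3K9me3 peptide was read by AlphaScreen. Buffer was PBS pH 7.4 with 0.01% Tween-20. Incubations ran 30 min at room temperature, with 10 ug/mL donor/acceptor beads.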
PLK1 PBD inh: qHTS for Inhibitors of PLK1-PDB (polo-like kinase 1 - polo-box domain): Primary Screen | Serine/threonine-protein kinase PLK1 (Homo sapiens), P53350 | Potency, µM, most hits filed as inhibitors | 360,000 tested, 2.8% active | Plk1 PBD binding of FITC phosphopeptide, fluorescence polarization; further: series mostly up to about 57 µM; nearly all actives have a fitted effect of over 65% in size
VDR inh: Inhibitors of the vitamin D receptor (VDR): qHTS; 400,000 tested, 0.93% active; VDR-SRC2-3 peptide fluorescence polarization, 2 h; Potency, µM, most hits filed as inhibitors
Target sequence (P11473 whole entry, looked up): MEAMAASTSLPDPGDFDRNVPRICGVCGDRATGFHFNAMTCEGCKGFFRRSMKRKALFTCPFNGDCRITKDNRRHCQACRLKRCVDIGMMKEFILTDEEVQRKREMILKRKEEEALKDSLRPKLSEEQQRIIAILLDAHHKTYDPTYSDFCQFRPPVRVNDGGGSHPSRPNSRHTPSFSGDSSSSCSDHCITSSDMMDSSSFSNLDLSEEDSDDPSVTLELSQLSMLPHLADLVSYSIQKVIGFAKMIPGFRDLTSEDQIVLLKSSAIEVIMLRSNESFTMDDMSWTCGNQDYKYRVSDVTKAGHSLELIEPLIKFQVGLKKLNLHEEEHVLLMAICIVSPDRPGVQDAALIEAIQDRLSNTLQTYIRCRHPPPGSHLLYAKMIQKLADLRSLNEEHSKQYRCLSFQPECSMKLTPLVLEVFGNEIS
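After 23 nl compound addition and a short centrifugation, plates sat for 2 hours at ambient temperature; polarization of fluorescence then indicated loss of VDR binding to peptide SRC2-3.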
Numbers stand for hits; - = inactive; ? = inconclusive; . = no result shown; ! = not active in a repeat; [ ] = dose if it differs, or a comment. The call rests on the fitted dose curve; in most records, active means well fitted curve in the direction sought with a large enough effect; inconclusive means small, poorly fitted or top-dose-only effect, or another doubt; inactive means no such curve, though single readings can be large; an effect the other way counts as inactive or inconclusive.

SMILES	JMJD2A Tudor inh	L3MBTL1 inh	BAZ2B block	HP1b chromo inh	PLK1 PBD inh	VDR inh
COc1ccc2c(c1)c(=O)oc1c(C)c(OCc3ccc(C(=O)O)cc3)ccc12	50µM	.	50µM	-	30µM	-
CC(C)N(Cc1ccccc1)C(=S)Nc1cccnc1	-	-	-	-	-	-
COc1ccc(CNC(=O)c2ccc[nH]2)cc1Cl	-	-	-	-	-	-
Cc1ccc2c(CC(=O)N3CCN(c4ccccc4)CC3)coc2c1	-	-	-	-	-	-
CN(C)c1ccc(-c2sc(Nc3ccccc3)n[n+]2-c2ccc(F)cc2)cc1	?	-	-	-	-	-
O=C(O)c1ccc(-c2ccc(/C=C3\NC(=O)N(Cc4ccc(Cl)cc4)C3=O)o2)cc1	-	?	?	-	?	-
CCn1c(CCn2ccnc2C)n[nH]c1=S	22.4µM	-	-	-	-	-
Clc1ccc(/C=N/N2CCN(Cc3ccccc3)CC2)cc1	56.2µM	-	44.7µM	?	-	-
O=C(CSc1ccccc1)Nc1ccc(S(=O)(=O)NCC2CCCO2)cc1 (stereo unspecified)	-	-	-	-	24µM	-
COc1ccc(C(=O)Nc2cc(C(=O)c3ccccc3)c(C)oc2=O)cc1	?	-	?	?	-	32µM
Cc1ccc(S(=O)(=O)NCCC(=O)Nc2nnc(C)s2)cc1	-	.	-	-	-	-
COc1ccc(CCNC(=O)C2CCC(C(C)(C)C)CC2)cc1OC (stereo unspecified)	-	.	-	-	-	-
CC(=O)N1CCc2c(sc3c2c(=O)n(-c2cc(Cl)ccc2C)c(=O)n3Cc2ccccc2F)C1	-	.	?	-	.	-
O=C(Nc1nnc(S(=O)(=O)N2CCCCCC2)s1)c1ccccc1F	40µM!	-	10µM!	-	-	-
CCOc1ccc(C(CC(=O)O)NC(=O)COc2ccccc2)cc1OC (stereo unspecified)	-	.	.	-	-	-
CC(=O)c1sc(NCc2ccc(C)cc2)nc1C	-	.	-	-	-	-
Cc1nc(N2CCCCC2)c2c(-c3cccs3)csc2n1	-	.	-	-	-	-
O=C(CSc1ncccc1C(=O)O)NC1CCCCCCC1	?	-	-	-	27µM	-
CN(C)CCNc1ccc(CO)c2sc3ccc(O)cc3c(=O)c12	50µM	.	.	71µM	-	-
Cc1cccc(CCNC(=O)c2nn(C)c3c2CSc2ccccc2-3)c1	-	.	-	-	.	-
COCCNc1cc(N2CCN(C3CCCCC3)CC2)c2noc3c2c1C(=O)c1ccccc1-3	50µM	.	?	?	.	-
CCCS(=O)(=O)c1nc(S(=O)(=O)c2ccc(C)cc2)c(NCCCOC(C)C)s1	-	.	-	-	.	-
CCOC(=O)c1ccccc1NC(=O)CN(c1cccc(C)c1C)S(=O)(=O)c1ccccc1	-	.	-	-	.	-
CCOC(=O)c1cc2c(C)n(-c3ccc(C)cc3)c(C)c2ccc1=O	?	-	44.7µM	?	-	-
COc1ccc(OCc2cc(C(=O)O)c(C)o2)cc1	.	?	79µM	.	.	.
SMILES	JMJD2A Tudor inh	L3MBTL1 inh	BAZ2B block	HP1b chromo inh	PLK1 PBD inh	VDR inh
O=C(O)C1=C(CSc2nnnn2CS(=O)(=O)O)CS[C@@H]2[C@H](NC(=O)[C@H](O)c3ccccc3)C(=O)N12	.	.	.	.	.	39.8µM
CC(C)Oc1ccc(CNC(=O)c2ccc3nc(C(C)C)oc3c2)cc1	-	.	-	-	.	-
CC(=O)NC1=C(Nc2ccc(N(C)C)cc2)C(=O)c2ccccc2C1=O	?	.	40µM	?	-	50µM
CCCCn1c(-c2csc3c2CCCC3)n[nH]c1=S	39.8µM	.	-	-	-	-
C=C(C)C(=O)OC[C@@H]1CCC[N@+]2(C)CCCCC12 (stereo partly specified)	.	.	.	.	.	-
CCS(=O)(=O)N1CCC(C(=O)Oc2ccc(Cl)cc2)CC1	-	-	-	-	26.7µM	-
CCc1nn2c(=O)cc(COC(=O)c3cccc(NC(=O)c4cccs4)c3)nc2s1	-	.	-	-	.	-
CCOC(=O)CSc1nnc(NC(=O)CN2CCCCC2)s1	50µM	.	-	-	27µM	-
O=C(c1ccco1)N1CCN(c2c([N+](=O)[O-])nn(-c3cccc(Cl)c3)[n+]2[O-])CC1	-	.	?	-	-	-
COc1ccccc1CNC(=O)C(C)n1nc(C)n2c(cc3occc32)c1=O (stereo unspecified)	?	.	-	-	26.7µM	?
CC(C)(C)NC(=O)C(c1ccncc1)N(Cc1ccco1)C(=O)c1ccc(-c2ccccc2)[nH]1 (stereo unspecified)	50.1µM	-	?	?	-	70.8µM
Cc1c(Cl)cnn1CC(=O)NC1C(=O)N2C(C(=O)O)=C(CSc3nnnn3C)CSC12 (stereo unspecified)	-	.	56.2µM	-	?	-
CN(C)c1ccc(/C=C/c2cccc[n+]2[O-])cc1	-	-	-	-	-	-
COc1ccc(S(=O)(=O)NCc2ccccn2)cc1NC(=O)c1ccc(C)cc1	6.31µM	-	-	-	-	-
CCOC(=O)c1c(C)n(-c2ccccc2)c2ccc(OC(=O)c3cc(OC)cc(OC)c3)cc12	-	.	-	-	.	-
CCCCC(=O)NC1CC(=O)N(c2ccc3c(c2)OCCO3)C1 (stereo unspecified)	-	.	-	-	.	-
Cc1ccc(OCCOCCNC(C)(C)C)c([N+](=O)[O-])c1	8.91µM	-	79.4µM	-	-	-
COc1ccc(NC(=O)NC2CCCc3ccccc32)c(OC)c1 (stereo unspecified)	-	.	-	-	-	-
COc1cccc(NC2=CC(c3ccc(C(C)C)cc3)N(c3cccc(OC)c3)C2=O)c1 (stereo unspecified)	-	.	?	-	.	20µM
Cc1nn(Cc2ccccc2)c2c1C(c1ccncc1)C(C#N)=C(N)O2 (stereo unspecified)	-	-	-	-	-	-
Cc1ccc(CN2CCN(/N=C/C(Br)=C\c3ccccc3)CC2)cc1	?	-	31.6µM	-	-	-
COc1ccc(NS(=O)(=O)c2ccc(NC(=O)c3ccccc3)cc2)nn1	-[11.4 µM]	.	-	-	15µM	?
c1ccc(CCN(Cc2ccccc2)Cc2nc(C3CC3)no2)cc1	-	-	-	-	-	?
O=S(=O)(Nc1ccc(N2CCCCC2)cc1)c1ccc(F)c(F)c1	?	-	32µM	-	-	-
CCOC(=O)C1CCN(Cc2ccccc2C)CC1	-	.	56.2µM	-	-	-
CCCCCSc1nc2c(cnn2-c2ccc(F)cc2)c(=O)[nH]1	22µM	.	-	-	27µM	-
COc1ccc(N2C(=O)CC(N3CCN(c4cccc(Cl)c4)CC3)C2=O)cc1 (stereo unspecified)	-	-	-	-	-	?
CCc1ccccc1NC(=O)c1ccc2[nH]c(C)c(C)c2c1	-	.	-	-	.	-

Screening data as filed in PubChem.
